Laboratory results from PubChem BioAssay (EPA / NIEHS).
Inconclusive results are not listed. Calls of active or inactive are those of the source. Rule for the calls, unless noted: active = hit-call score of the fitted dose curve at least 0.9, where 1 is the maximum; inconclusive = response in the unintended direction; inactive = score below 0.9.

Key:
[1] = target: Retinoic acid receptor RXR-alpha (Homo sapiens) (UniProt P19793); assay: OT_NURR1_NURR1RXRa_1440: Odyssey Thera (OT) 24-hour HEK293T Protein Complementation Assay for Nurr1/retinoid X receptor (RXR) (AID 2283386)
In short: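 Fluorescence PCA read-out; HEK293T; 24 h post-dose; bait/prey fused to reporter fragments; gain-of-signal fit vs DMSO negative control.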

[2] = target: Peroxisome proliferator-activated receptor gamma (Homo sapiens) (UniProt P37231); assay: OT_PPARg_PPARgSRC1_0480: Odyssey Thera (OT) 8-hour Protein-Complementation Assay for Peroxisome Proliferator-activated Receptor Gamma / SRC-1 Co-activator (AID 2283387)
In short: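 Read-out: 488 nm N/C fluorescence ratio from complemented Venus YFP fragments, ≥350 cells per image, gain-of-signal fitted against DMSO baseline. Fusions of PPARg/SRC-1 with IFP1/IFP2 expressed transiently in HEK293T; compounds applied 8 h.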

[3] = target: Peroxisome proliferator-activated receptor gamma (Homo sapiens) (UniProt P37231); assay: OT_PPARg_PPARgSRC1_1440: Odyssey Thera (OT) 24-hour Protein-Complementation Assay for Peroxisome Proliferator-activated Receptor Gamma/ SRC-1 Co-activator (AID 2283388)
In short: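 HEK293T cells transiently transfected with PPARg and SRC-1 fused via (Gly4Ser)2 linker to split Venus YFP fragments (IFP1/IFP2) were dosed 24 h; fixed, Draq5-stained, imaged at 488/635 nm; nuclear/cytoplasmic fluorescence ratio scored versus DMSO baseline, gain-of-signal.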

[4] = CEETOX_H295R_OHPREG: CeeTox H295R High-throughput Steroidogenesis Assay for OH-Pregnenolone (OHPREG) (AID 2283434; active = hit-call score of the fitted dose curve at least 0.9, where 1 is the maximum; inactive = score below 0.9); conditions: actives raise or lower the signal
In short: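 Readout: HPLC-MS/MS of 17alpha-hydroxypregnenolone in medium after 48 h chemical exposure of H295R cells pretreated with forskolin. Values fitted bidirectionally relative to DMSO; chemicals reducing viability to 20–70% were retested after 10-fold dilution.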

[5] = CEETOX_H295R_OHPROG: CeeTox H295R High-throughput Steroidogenesis Assay for OH-Progesterone (OHPROG) (AID 2283435; active = hit-call score of the fitted dose curve at least 0.9, where 1 is the maximum; inactive = score below 0.9;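 for AC50: 17alpha-hydroxyprogesterone secreted into medium measured by HPLC-MS/MS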); conditions: actives raise or lower the signal
In short: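 HPLC-MS/MS quantification of 17alpha-hydroxyprogesterone secreted by H295R cells after 48 h chemical exposure, following 48 h 10 uM forskolin prestimulation. Gain or loss of signal fitted relative to DMSO. Viability checked by MTT in the same wells.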

[6] = CEETOX_H295R_11DCORT: CeeTox H295R High-throughput Steroidogenesis Assay for 11-Deoxycortisol (11DCORT) (AID 2283432; active = hit-call score of the fitted dose curve at least 0.9, where 1 is the maximum; inactive = score below 0.9;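 note: 11-deoxycortisol secreted into the medium measured by LC-MS/MS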); conditions: actives raise or lower the signal
In short: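 H295R cells; 10 uM forskolin prestim 48 h; compound in 0.1% DMSO 48 h; media extracted with MTBE; 11-deoxycortisol by LC-MS/MS, 7-point standard curve; gain/loss vs DMSO baseline; viability by MTT in same wells.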

[7] = CEETOX_H295R_CORTIC: CeeTox H295R High-throughput Steroidogenesis Assay for Corticosterone (CORTIC) (AID 2283437; active = hit-call score of the fitted dose curve at least 0.9, where 1 is the maximum; inactive = score below 0.9;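 note: corticosterone secreted into medium quantified by mass spectrometry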); conditions: actives raise or lower the signal
In short: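 Steps: seed H295R, adhere overnight; 10 uM forskolin 48 h; replace with chemical (0.1% DMSO) 48 h; extract medium with MTBE; quantify corticosterone by HPLC-MS/MS; score bidirectionally vs DMSO.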

[8] = CEETOX_H295R_CORTISOL: CeeTox H295R High-throughput Steroidogenesis Assay for Cortisol (AID 2283438; active = hit-call score of the fitted dose curve at least 0.9, where 1 is the maximum; inactive = score below 0.9;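 note: cortisol secreted into medium quantified by LC-MS/MS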); conditions: actives raise or lower the signal
In short: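 Read-out: cortisol in culture medium by reverse-phase C18 HPLC with ESI-positive tandem MS, after MTBE liquid-liquid extraction. Cells: human adrenal H295R, forskolin-primed (10 uM, 48 h) before 48 h chemical exposure in 0.1% DMSO.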

[9] = CEETOX_H295R_DOC: CeeTox H295R High-throughput Steroidogenesis Assay for DOC (AID 2283439; active = hit-call score of the fitted dose curve at least 0.9, where 1 is the maximum; inactive = score below 0.9); conditions: actives raise or lower the signal
In short: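 Human adrenocortical H295R cells, passages up to 10, received 10 uM forskolin for 48 h before chemical addition. After another 48 h exposure in 0.1% DMSO, secreted DOC was measured by LC-MS/MS, with gain or loss fitted against DMSO controls.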

Peroxisome proliferator-activated receptor gamma (Homo sapiens), sequence (P37231 whole entry, looked up, the tested form may be a part): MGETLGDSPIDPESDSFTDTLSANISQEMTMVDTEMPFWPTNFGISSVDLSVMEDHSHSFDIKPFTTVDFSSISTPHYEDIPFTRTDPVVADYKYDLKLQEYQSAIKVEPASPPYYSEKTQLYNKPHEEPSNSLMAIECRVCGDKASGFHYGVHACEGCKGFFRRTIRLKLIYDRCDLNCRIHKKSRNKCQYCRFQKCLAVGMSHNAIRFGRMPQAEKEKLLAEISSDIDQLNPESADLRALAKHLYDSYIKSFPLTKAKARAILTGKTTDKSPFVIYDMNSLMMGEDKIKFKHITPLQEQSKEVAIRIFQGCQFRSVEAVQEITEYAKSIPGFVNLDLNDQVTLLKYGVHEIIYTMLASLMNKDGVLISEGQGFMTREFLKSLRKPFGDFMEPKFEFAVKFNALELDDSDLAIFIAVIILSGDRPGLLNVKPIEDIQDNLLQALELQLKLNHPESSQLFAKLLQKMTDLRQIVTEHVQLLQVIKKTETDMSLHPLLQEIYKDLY
Retinoic acid receptor RXR-alpha (Homo sapiens), sequence (P19793 whole entry, looked up, the tested form may be a part): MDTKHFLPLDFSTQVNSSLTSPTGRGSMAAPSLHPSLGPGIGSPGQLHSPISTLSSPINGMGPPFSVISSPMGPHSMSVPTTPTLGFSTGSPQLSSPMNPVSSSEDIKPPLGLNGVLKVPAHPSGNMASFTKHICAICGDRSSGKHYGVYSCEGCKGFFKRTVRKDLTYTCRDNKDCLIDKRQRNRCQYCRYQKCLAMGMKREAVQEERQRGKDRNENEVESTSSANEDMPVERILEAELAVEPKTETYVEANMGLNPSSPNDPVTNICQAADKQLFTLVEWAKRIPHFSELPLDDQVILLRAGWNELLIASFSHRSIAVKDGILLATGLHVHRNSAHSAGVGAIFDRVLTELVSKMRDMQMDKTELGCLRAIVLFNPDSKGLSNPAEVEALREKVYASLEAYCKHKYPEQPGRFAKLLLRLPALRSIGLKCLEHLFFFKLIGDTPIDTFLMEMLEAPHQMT

With `N#CC(Br)(Br)C(N)=O` the outcome [1] was “inactive”, the outcome [2] was “inactive” and the outcome [3] was “inactive”. For the same molecule, the outcome [4] was “inactive” and the outcome [5] was “inactive”.

For `CO[C@@H]1[C@H](OC(=O)NC(=O)CCl)CC[C@]2(CO2)[C@H]1[C@@]1(C)O[C@@H]1CC=C(C)C`, the outcome [2] was “inactive” and the outcome [3] was “inactive”.

In the case of `O=C(Oc1ccc(Br)cc1)N1CCN2CCC1CC2`, the outcome [1] is reported as “inactive”, the outcome [2] is reported as “inactive” and the outcome [3] is reported as “inactive”. The AC50 [6] was 6830 nM (active), the AC50 [5] was 12800 nM (active) and the outcome [7] was “inactive”. The outcome [8] was “inactive” and the AC50 [9] was 1060 nM (active).

In the case of `[As]#[In]`, the outcome [1] is reported as “inactive”, the outcome [4] is reported as “inactive” and the outcome [7] is reported as “inactive”. For the same molecule, the outcome [9] was “inactive”.

For `CCOC(=O)[C@]1(c2ccccc2)Oc2ccccc2[C@@H]1N`, the outcome [2] was “inactive”, the outcome [3] was “inactive” and the AC50 [6] was 2190 nM (active). The AC50 [4] was 1400 nM (active), the AC50 [5] was 3160 nM (active) and the AC50 [7] was 330 nM (active). For the same molecule, the AC50 [8] was 2900 nM (active) and the AC50 [9] was 2520 nM (active).
